Unmarked numbers belong to inactive results. Calls of active or inactive are those of the source. The call rests on the fitted dose curve.
Biological target: Muscarinic acetylcholine receptor M1 (Homo sapiens) (UniProt P11229)
Experiment: Cholinergic receptor muscarinic 1 (CHRM1) small molecule agonists, cell-based qHTS assay (AID 1963589); further: nearly all actives have a fitted effect of over 35% in size
Settings: CHRM1-CHO cells, agonist mode, calcium flux fluorescence; series mostly up to 76.8 µM; activation: at the top concentration
Source text: National Center for Advancing Translational Sciences [NCATS]
Division of Preclinical Innovation [DPI]
U.S. Environmental Protection Agency [EPA]
National Institutes of Environmental Health Sciences [NIEHS]
National Toxicology Program [NTP]
U.S. Food and Drug Administration [FDA]
The CHRM1 is a muscarinic receptor. This receptor plays a crucial role in learning and memory processes and has long been identified as a promising therapeutic target for the improvement of cognitive decline in Alzheimer's disease (AD). The CHRM1-CHO cell line stably expressing human muscarinic acetylcholine receptor M1 (CHRM1) can be used for screening agonists and antagonists of interactions between CHRM1 and its ligands. The CHRM1-CHO Calcium Flux Assay is a homogeneous fluorescence-based assay for detecting the intracellular calcium level using FDSS kinetic plate reader system.
CHRM1-CHO cells were dispensed at 1000 cells/3uL/well in 1536-well black-clear bottom plates using a Multidrop Dispenser. After the assay plates were incubated at a 37 C/5% CO2 incubator for 18 h, 3 uL of Dye Loading Buffer was transferred to the assay plate by a Flying Reagent Dispenser. The assay plates were incubated at 37 C for 1h. For agonist mode, 23 nL of compounds dissolved in DMSO, positive controls or DMSO only was transferred to the assay plate by a pin tool. […] Each test compound was measured at 15 concentrations in three independent runs.
On the % scale 0 is the no-effect control and ±100 the full control effect.

Sequence of Muscarinic acetylcholine receptor M1 (Homo sapiens) (P11229 whole entry, looked up): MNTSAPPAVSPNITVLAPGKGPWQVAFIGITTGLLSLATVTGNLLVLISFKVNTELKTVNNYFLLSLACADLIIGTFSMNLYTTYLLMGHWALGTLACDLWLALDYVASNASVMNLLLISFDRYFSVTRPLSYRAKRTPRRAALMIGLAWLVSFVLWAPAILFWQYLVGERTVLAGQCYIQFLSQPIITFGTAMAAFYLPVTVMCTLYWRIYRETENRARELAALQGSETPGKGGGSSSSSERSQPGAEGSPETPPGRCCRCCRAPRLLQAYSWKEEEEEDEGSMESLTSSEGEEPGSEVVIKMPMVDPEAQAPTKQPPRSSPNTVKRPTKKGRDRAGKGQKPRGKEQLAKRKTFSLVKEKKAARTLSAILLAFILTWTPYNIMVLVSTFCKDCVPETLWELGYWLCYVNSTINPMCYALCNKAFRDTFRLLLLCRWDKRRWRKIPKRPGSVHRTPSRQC

| SMILES | activation | Potency |
| --- | --- | --- |
| CCCCCCCCS(=O)(=O)Cl | 0.632% | – |
| Cc1sccc1Br | 0.268% [at 35.3 µM] | – |
| Nc1cc(S(=O)(=O)O)ccc1S(=O)(=O)O | -0.141% | – |
| CCCCCCOC(=O)CC | 0.382% | – |
| CCC(C(=O)OCCOCCN(CC)CC)c1ccccc1 (stereo not given) | -0.589% [at 35.3 µM] | – |
| COc1ccc(C(=O)c2cccc(O)c2)c(OC)c1 | 0.896% | – |
| Fc1c(F)c(F)c(Br)c(F)c1F | 0.425% | – |
| O=C(O)c1cccc(Cl)c1Cl | 0.128% | – |
| O=C(O)c1ccccc1OP(=O)(O)O | 0.0481% [at 35.3 µM] | – |
| C[C@@H]1CCC[C@H](C)N1CCCC(O)(c1ccccc1)c1ccccn1 (stereo not given in full) | 0% [at 35.3 µM] | – |
| C=CC(C)(O)CCC=C(C)C (stereo not given) | – | inactive |
| CO[Si](C)(C)OC | -0.423% | – |
| CCCc1c2oc(C(=O)O)cc(=O)c2cc2c(=O)cc(C(=O)O)n(CC)c12 | -0.453% [at 35.3 µM] | – |
| OC[C@H]1O[C@@](CO)(O[C@H]2O[C@H](CO)[C@@H](O)[C@H](O)[C@H]2O)[C@@H](O)[C@@H]1O | – | inactive |
| NC(=O)c1cccc([N+](=O)[O-])c1 | -0.59% | – |
| C1CCSC1 | -0.02% | – |
| NC(=O)c1ccccc1N | -0.31% | – |
| CC(C)(C)c1ccc(O)c(C(C)(C)C)c1 | – | inactive |
| CC1=C(O)C(=O)OC1C (stereo not given) | 0.115% | – |
| Clc1ccccc1-c1nc(-c2ccncc2)no1 | -0.595% [at 35.3 µM] | – |

| SMILES | activation | Potency |
| --- | --- | --- |
| CCCOC(=O)C(C)O (stereo not given) | 0.411% | – |
| NC(=O)N[C@@H](CCC(=O)O)C(=O)O | 1.41% [at 35.3 µM] | – |
| O=c1oc2c(O)c(O)cc3c(=O)oc4c(O)c(O)cc1c4c23 | 0.409% [at 15.8 µM] | – |
| OCc1ccccc1O | 0.19% [at 35.3 µM] | – |
| CC(C)(N=C=O)c1cccc(C(C)(C)N=C=O)c1 | – | inactive |
| N[C@H](C(=O)O)c1ccc(O)cc1 | 0.717% [at 15.8 µM] | – |
| CC1(C)[C@H]2CC[C@]1(C)[C@H](O)C2 | 0.471% | – |
| C=COCCOCCOCCOC=C | 0.193% | – |
| C[N+](C)(C)CC[N+]1(C)Cc2c(Cl)c(Cl)c(Cl)c(Cl)c2C1 | -0.551% [at 35.3 µM] | – |
| CN(C)CCCN(C)CCCN(C)C | -0.32% | – |
| Brc1cc(Br)cc(Br)c1 | 0.405% | – |
| CC(=O)CC(=O)Nc1ccccc1 | – | inactive |
| CCCCCCCCCCCCCCCCCC(=O)OCC(CC)CCCC (stereo not given) | 0.0233% | – |
| CCOC(=O)NCCC[Si](OCC)(OCC)OCC | 0.0408% | – |
| CCC(COC(=O)CCS)(COC(=O)CCS)COC(=O)CCS | 0.282% | – |
| Cc1cc(O)c(Cl)cc1C | -0.733% | – |
| c1coc(CNc2ncnc3nc[nH]c23)c1 | 10.1% | – |
| O=C1c2cccc(O)c2C(=O)c2c(O)cccc21 | – | inactive |
| CCCCCCCC(OC)OC | 0.332% [at 35.3 µM] | – |
| O=C1c2ccccc2C(=O)C1c1ccc2cc(S(=O)(=O)O)cc(S(=O)(=O)O)c2n1 | 0.414% | – |

Reference: PubChem BioAssay (Tox21)
